The values below are quoted from earlier work in PubChem BioAssay AID977608.

The campaign covered roughly 4,300 compounds. About 4,300 (100%) were called active. The limit is not given here; nearly all actives have IC50 up to about 1400 µM. So high a share suggests a set chosen from earlier hits. Some of the results follow. Square brackets hold non-standard residues; d marks the D form. Peptide text beside a SMILES is read from it. β3hR = N=C(N)NCCC[C@H](N)CC(=O)O; β3hE = N[C@@H](CCC(=O)O)CC(=O)O; β3hQ = NC(=O)CC[C@H](N)CC(=O)O; β3hD = NC(CC(=O)O)CC(=O)O; β3hA = C[C@H](N)CC(=O)O

This data set can be described thus: protein-ligand inhibition affinities from structures – PDB-derived complexes (AID 977608).

As for `CC(C)Oc1ccc(-c2ccnc(NC([P+](O)(O)O)[P+](O)(O)O)c2)cc1`, the IC50 (usually the concentration that gives 50% inhibition) (literature IC50, protein: human farnesyl pyrophosphate synthase (FPPS), PDB entry 4h5c) was 0.028 µM (active).

For the molecule `C[C@H](CC(=O)O)C1NN(C)C2N=C(N)NC(=O)C2C1O` (some centres not stated), the IC50 (literature IC50, protein: Dihydropteroate Synthase, PDB entry 4d9p) was 145 µM (active).

Take `COc1ccc(C(=O)CCC(=O)O)c(O)c1`: for the setting “literature IC50, protein: Orotidine 5'-phosphate decarboxylase, PDB entry 3vi2”, the IC50 was 170 µM (active).

Take `CN1CCN(c2ccc(-c3ccncc3-c3cc(F)c(O)c(F)c3)cc2)CC1`: the IC50 (literature IC50, protein: Ribosomal protein S6 kinase alpha-3 RSK2, PDB entry 4nus) is 0.005 µM (active).

Turning to `CCCn1cnc2c1c(=O)n(CCCCC(C)=O)c(=O)n2C`, the IC50 (literature IC50, protein: Chitinase A(W275G mutant), PDB entry 3as2) is 360 µM (active).

Turning to `CC[C@H](C)[C@H](NC(C)=O)C(=O)N[C@@H](Cc1ccc(O)cc1)C(=O)N[C@@H](Cc1ccc(O)cc1)[P+](O)(O)O`, the IC50 (literature IC50, protein: Human testis angiotensin converting enzyme, PDB entry 4bzr) is 0.025 µM (active).

On to `O=C(NCc1cccc(O)c1)Nc1nc(-c2ccncc2)cs1`, for which, where the note is “literature IC50, protein: Rho-associated protein kinase 1, PDB entry 3twj”, the IC50 was 0.0145 µM (active).

Turning to `CC(C)OCC[N+]1=C2NC(=[N+]3CCOCC3)CC(=O)N2CC[C@H]1C(F)(F)F`, the IC50 (literature IC50, protein: PHOSPHATIDYLINOSITOL 3-KINASE CATALYTIC SUBUNIT TYPE 3 Vsp34, PDB entry 4uwg) is 0.007 µM (active).

`C[C@@H]1COC[C@@H](C)[N+]1=C1CC(=O)N2CC[C@@H](C(F)(F)F)[N+](Cc3ccc(Cl)s3)=C2N1`: the half-inhibitory concentration (IC50) (literature IC50, protein: PHOSPHATIDYLINOSITOL 3-KINASE CATALYTIC SUBUNIT TYPE 3 Vsp34, PDB entry 4uwk) was 0.001 µM (active).

Consider `O/N=C/c1ccc(O)cc1`, for which the IC50 (literature IC50, protein: Macrophage Migration Inhibitory Factor (MIF), PDB entry 2ooz) was 7 µM (active).

For `CC(C)[C@H]1[C@H](C(=O)N2CCC[C@H]2C(=O)N(C)C)SC2=N[C@@](C)(c3ccc(Cl)cc3)[C@@H](c3ccc(Cl)cc3)N21`, the IC50 (literature IC50, protein: E3 ubiquitin-protein ligase Mdm2, PDB entry 3vzv) is 0.0092 µM (active).

For `CC(C)C[C@H](N[P+](O)(O)O[C@@H]1O[C@@H](C)[C@H](O)[C@@H](O)[C@H]1O)C(=O)N[C@@H](Cc1c[nH]c2ccccc12)C(=O)O`, the IC50 (literature IC50, protein: human neutral endopeptidase (Neprilysin), PDB entry 1dmt) is 0.002 µM (active).

For the molecule `O=C1N=C(c2ccccc2)C=CC1O` (configuration not stated), the 50% inhibitory concentration (IC50) (literature IC50, protein: Polymerase PA, PDB entry 4m5o) was 0.38 µM (active).

For `Nc1csc2nccnc12`, the IC50 (literature IC50, protein: Dengue virus 3 non-structural protein 5, PDB entry 4ctk) is 10000 µM (active).

As for `O[C@@H]1[C@@H](CO[P+](O)(O)O)O[C@](O)(CO[P+](O)(O)O)[C@H]1O`, where the note is “literature IC50, PDB entry 4fxf”, the IC50 is 6.5 µM (active).

Consider `CCN1CCN(C(=O)N[C@@H](C(=O)N[C@H](C(=O)O)[C@H]2N[C@@H](C(=O)O)C(C)(C)S2)c2ccccc2)C(=O)C1=O`, for which the IC50 is, setting by setting: (literature IC50, protein: Penicillin-binding protein 3, PDB entry 4kqq) 126 µM (active); (literature IC50, protein: Penicillin-binding protein 3, PDB entry 4kqr) 126 µM (active).

Turning to `CCN1CCN(C(=O)N[C@@H](C(=O)N[C@H](C=O)[C@@H]2N[C@@H](C(=O)O)C(C)(C)S2)c2ccccc2)C(=O)C1=O`, the IC50 (literature IC50, protein: Penicillin-binding protein 3, PDB entry 4kqo) was 0.166 µM (active).

With `CC(=O)Nc1cc(Oc2ccc3c(ccn3C(=O)Nc3ccc(CN4CCN(C)CC4)c(C(F)(F)F)c3)c2)ncn1`, the 50% inhibitory concentration (IC50) (literature IC50, protein: Tyrosine-protein kinase JAK2, PDB entry 3ugc) was 0.947 µM (active).

As for `N#C[C@@H](Cc1cccc(C(=O)c2c[nH]c3ncccc23)c1)C(N)=O`, the half-inhibitory concentration (IC50) (literature IC50, protein: Ribosomal protein S6 kinase alpha-3, PDB entry 4jg7) is 0.12 µM (active).

Turning to `O=C(N[C@H]1CCCCCCC[C@@H]2C[C@@]2(C(=O)NS(=O)(=O)C2CC2)NC(=O)[C@@H]2C[C@@H](OC(=O)N3CCc4ccccc4C3)CN2C1=O)OC1CCCC1`, where the note is “literature IC50, protein: Serine protease NS3, PDB entry 4ktc”, the half-maximal inhibitory concentration (IC50) is 0.001 µM (active).

Regarding `CCCCC[C@H](CC(=O)NO)C(=O)N[C@H](C(=O)N1CCC[C@H]1C(=O)O)C(C)C`, the half-inhibitory concentration (IC50) (literature IC50, protein: Peptide Deformylase from Staphylococcus aureus, PDB entry 1q1y) was 0.02 µM (active).

Turning to H-GSDARFLRGYHLYA-OH, the IC50 (literature IC50, protein: HLA class II histocompatibility antigen, DR alpha chain, PDB entry 4ov5) was 0.0369 µM (active).

H-MHRVSAALEEANKVFL-OH: under “literature IC50, protein: Maltose ABC transporter periplasmic protein, Nuclear receptor subfamily 0 group B member 2 chimeric construct MBP-SHP, PDB entry 4nuf”, the IC50 was 5 µM (active).

On to H-FLNKDLEVDGHFVTM-OH, for which the IC50 (literature IC50, protein: HLA class I histocompatibility antigen, A-2 alpha chain HLA-A*0201, PDB entry 4u6y) is 0.083 µM (active).

Consider `O=C(Nc1ccccc1N1CCNCC1)c1csc(-n2ncc3ccccc32)n1`, for which the IC50 (literature IC50, protein: Serine/threonine-protein kinase Chk1, PDB entry 4hyi) was 0.003 µM (active).

On to `CN1C(=O)N[C@H](Cc2c[nH]c3c(Cl)cccc23)C1=O`, for which, under “literature IC50, protein: Receptor-interacting serine/threonine-protein kinase 1 (C34A, C127A, C233A, C240A mutation), PDB entry 4ith”, the IC50 is 0.317 µM (active).

Regarding `CCN(CC)CCOc1cccc2oc3c4c(O)c5c(=O)c(C)c6c(c5c3nc12)C(=O)[C@@](C)(OCC[C@H](OC)[C@@H](C)[C@@H](OC(C)=O)[C@H](C)[C@H](O)[C@H](C)[C@@H](O)[C@@H](C)CCC[C@@H](C)C(=O)N4)O6`, the IC50 (literature IC50, protein: DNA-directed RNA polymerase subunit alpha, PDB entry 4kn4) is 0.057 µM (active).

Take `CO[C@H]1CCO[C@@]2(C)Oc3c(C)c(=O)c4c(O)c(c5oc6cccc(OCCCCN7CCN(CCn8ccnc8)CC7)c6nc5c4c3C2=O)NC(=O)[C@H](C)CCC[C@H](C)[C@H](O)[C@@H](C)[C@@H](O)[C@@H](C)[C@H](OC(C)=O)[C@@H]1C`: the concentration for half-maximal inhibition (IC50) (literature IC50, protein: DNA-directed RNA polymerase subunit alpha, PDB entry 4kn7) was 0.024 µM (active).

Turning to `CC[C@H](C)[C@H](NC(=O)C[C@H](CCC(=O)O)NC(=O)[C@H](CCC(=O)O)NC(=O)[C@H](C)N)C(=O)NCC(=O)N[C@@H](C)C(=O)N[C@@H](CCC(N)=O)CC(=O)N[C@@H](CC(C)C)C(=O)N[C@@H](CCCN=C(N)N)C(=O)N[C@@H](CCCN=C(N)N)CC(=O)N[C@@H](CCSC)C(=O)N[C@@H](C)C(=O)N[C@@H](CC(=O)O)C(=O)N[C@@H](CC(=O)O)CC(=O)N[C@@H](CC(C)C)C(=O)N[C@@H](CC(N)=O)C(=O)N[C@@H](C)CC(=O)N[C@@H](CCC(N)=O)C(=O)N[C@@H](Cc1ccc(O)cc1)C(=O)O` (H-AE[β3hE]IGA[β3hQ]LR[β3hR]MAD[β3hD]LN[β3hA]QY-OH), the IC50 (literature IC50, protein: fusion protein of mouse and human Mcl-1, PDB entry 4bpi) was 0.67 µM (active).

`CC[C@H](C)[C@H](NC(=O)[C@H](C)N)C(=O)N[C@H](C)C(=O)N[C@@H](C)C(=O)N[C@@H](CCC(N)=O)CC(=O)N[C@@H](CC(C)C)C(=O)N[C@@H](CCCN=C(N)N)C(=O)N[C@@H](CCCN=C(N)N)CC(=O)N[C@@H](CCSC)C(=O)N[C@@H](C)C(=O)N[C@@H](CC(=O)O)C(=O)N[C@@H](CC(=O)O)CC(=O)N[C@@H](CC(C)C)C(=O)N[C@@H](CC(N)=O)C(=O)N[C@@H](C)CC(=O)N[C@@H](CCC(N)=O)C(=O)N[C@@H](Cc1ccc(O)cc1)C(=O)N[C@@H](CCC(=O)O)C(N)=O`: the IC50 (literature IC50, protein: fusion protein of mouse and human Mcl-1, PDB entry 4bpj) is 1 µM (active).

`Nc1ncc2c(n1)-c1c([nH]c3ccc(Br)cc13)CCC2`: where the note is “literature IC50, protein: Mitogen-activated protein kinase kinase kinase 14, PDB entry 4idt”, the IC50 is 0.1 µM (active).

Consider `N#CNC(=NCCCCCCOc1ccc(Cl)cc1)Nc1ccncc1`, for which the IC50 (literature IC50, protein: Human Nicotinamide Phosphoribosyltransferase, PDB entry 4o12) is 0.002 µM (active).

As to `CCOc1ccc(C(=O)Nc2ccc(F)c([C@@]3(C)NC(N)OCC3(F)F)c2)nc1` (some centres not stated), the IC50 is 0.904 µM (active) (literature IC50, protein: BETA-SECRETASE 2, PDB entry 3zlq) and 0.184 µM (active) (literature IC50, protein: Beta-secretase 1, PDB entry 4j0t).

Regarding `CCOP(=O)(COc1ccc(CCc2cnc3c(c2)C(=O)N(C)c2cccnc2N3CC)cc1)OCC`, the concentration for half-maximal inhibition (IC50) (literature IC50, protein: Reverse transcriptase, PDB entry 4i7f) is 0.1 µM (active).

For the molecule `O=C(COc1ccccc1[P+](O)(O)O)Nc1cc(C(F)(F)F)ccc1Cl`, for the setting “literature IC50, protein: 14-3-3 protein sigma, PDB entry 4dhp”, the half-inhibitory concentration (IC50) was 36 µM (active).

Take `O=C(COc1ccccc1[P+](O)(O)O)Nc1ccccc1Cl`: the IC50 (literature IC50, protein: 14-3-3 protein sigma, PDB entry 4dhr) was 27 µM (active).

Consider `O=C(COc1ccccc1[P+](O)(O)O)Nc1cccc(Cl)c1Cl`, for which the IC50 (literature IC50, protein: 14-3-3 protein sigma, PDB entry 4dhu) was 5 µM (active).

For `O=C(COc1ccccc1[P+](O)(O)O)Nc1ccccc1C(F)(F)F`, the IC50 (literature IC50, protein: 14-3-3 protein sigma, PDB entry 3t0l) is 30 µM (active).

As to `N#Cc1c(F)cc(O)cc1SCCS(O)(O)O`, under “literature IC50, protein: M-phase inducer phosphatase 2 CDC25B, PDB entry 4wh9”, the IC50 is 1000 µM (active).

In the case of `COc1cc2cc(c1)NC(=O)/C(C)=C/CC[C@H](OC(N)=O)[C@@H](OC(N)=O)/C(C)=C/[C@H](C)[C@@H](OC)[C@@H](OC)COC2`, the IC50 (literature IC50, protein: Heat shock protein HSP 90-alpha, PDB entry 4jql) was 1 µM (active).
